The panel holds about 79,000 compounds, 15% with a hit somewhere; the sample as a whole holds those more often. Values without a mark were called inactive. Activity calls are given as the source filed them. Cut-off read from the data, not from the text of the source: active = growth inhibition above about 70%; inactive = the rest.
How the values were obtained:
[1] = NCI Yeast Anticancer Drug Screen. Data for the rad50 strain (AID 155);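 note: 0% = growth of vehicle-only cultures of the same strain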; conditions: S. cerevisiae rad50 strain growth inhibition; at 50.0 µM; hits give high values
Method in brief: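 Cells are treated with compound, grown, and their growth is then scored against vehicle-only cultures of the same repair-deficient yeast strain.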

[2] = NCI Yeast Anticancer Drug Screen. Data for the mec2-1 strain (AID 157); conditions: S. cerevisiae mec2-1 strain, at 50.0 µM, hits give high values
Method in brief: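 Using mec2-1 yeast: add compound, measure growth, express inhibition versus vehicle-treated cultures.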

[3] = NCI Yeast Anticancer Drug Screen. Data for the sgs1 mgt1 strain (AID 161);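 note: 0% = growth of cultures given vehicle only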; conditions: S. cerevisiae sgs1 mgt1 strain, at 50.0 µM, hits give high values
Method in brief: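 This yeast growth screen uses a strain with defined DNA-repair lesions; compound-treated growth is compared with vehicle-treated growth.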

[4] = NCI Yeast Anticancer Drug Screen. Data for the cln2 rad14 strain (AID 165);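 note: 0% = growth equal to vehicle treated cultures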; conditions: S. cerevisiae cln2 rad14 strain, at 50.0 µM, hits give high values
Method in brief: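 Yeast strain cln2 rad14, bearing defects in cell cycle control and DNA repair, serves as the test system; values reflect growth inhibition compared with vehicle.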

[5] = NCI Yeast Anticancer Drug Screen. Data for the bub3 strain (AID 167); conditions: S. cerevisiae bub3 mutant strain, at 50.0 µM, hits give high values
Method in brief: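 Part of a panel of yeast mutants defective in DNA damage repair or cell cycle regulation. Each strain is grown with compound, and inhibition is calculated relative to solvent-treated cultures.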

[6] = NCI Yeast Anticancer Drug Screen. Data for the mlh1 rad18 strain (AID 175); conditions: S. cerevisiae mlh1 rad18 strain growth inhibition; at 50.0 µM; hits give high values
Method in brief: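 Steps: expose repair-defective yeast to compound; measure growth; express inhibition against vehicle-treated controls.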

Structure (SMILES)	growth inhibition [1]	growth inhibition [2]	growth inhibition [3]	growth inhibition [4]	growth inhibition [5]	growth inhibition [6]
O=c1ccc2ccc(-c3cnc(O)[nH]c3=O)oc-2c1	25.6%	2.05%	5.35%	1.4%	2.25%	10.3%
Cn1c2ccccc2n2c(=O)c3c(c(C#N)c12)CCCC3	-31.1%	-35.2%	-3.1%	-0.35%	-20.6%	-21.7%
NOCc1cc(Cl)sc1Cl	24.9%	-2.9%	6.1%	60%	-23.9%	11.3%
CCCC1(c2ccccc2)SCC(=O)NC1=O (stereo not given)	31.3%	-0.2%	-16.6%	-25.6%	-14.2%	-25.9%
CCN(CC)CCOC(=O)c1cc(C(C)O)nc2ccccc12 (stereo not given)	0.6%	12.3%	-10.5%	0.55%	21.6%	-7.1%
O=C(O)c1ccc(/C=N/NC(=O)C(O)(c2ccccc2)c2ccccc2)cc1	8.3%	-21.9%	-18.9%	11.7%	-10.4%	-9.65%
COc1ccc(C=Nc2cc([N+](=O)[O-])ccc2O)cc1	8.5%	-2.75%	3.75%	-9.45%	25.5%	3%
O=c1cc[nH]c2c(Cl)cccc12	-8.15%	-20.9%	-5.05%	0.95%	2%	-2.9%
CC[n+]1c(-c2ccccc2)c2cc(NCCCN)ccc2c2ccc(N)cc21	33%	15.8%	8.8%	6.3%	3.75%	40.5%
COc1cccc(/C(C#N)=C\O)c1	-17.2%	-36.9%	-29.9%	3.2%	-42.9%	-8.8%
O=Cc1c(O)nc[nH]c1=O	-23.9%	-27.9%	-4.15%	6.75%	-13.4%	-7.7%
COc1ccc(-c2c(C#N)c(S)n(NS(=O)(=O)c3ccccc3)c(=O)c2C#N)cc1	16.8%	56.7%	43.7%	-1.5%	34%	58%
Cc1ccc(O)c(C(=O)C[n+]2ccccc2)c1	-12.8%	-9.65%	-1.25%	1.2%	0.1%	-0.55%
O=C1OC(=O)C2C3CCC(O3)C12 (stereo not given)	13.9%	7.4%	4.75%	-0.8%	-0.5%	-5%
Cc1nn(C(=O)c2ccccc2O)c2c1C(c1ccccc1)SC(N)=N2 (stereo not given)	16.6%	17.6%	25.2%	-5.25%	30.9%	9.3%
COc1cc(Cl)ccc1NC(=O)COc1ccc(Cl)cc1	4.55%	0.5%	-12.8%	-3.6%	20%	-17.1%
c1ccc(CCOC(c2ccccc2)(c2ccccc2)c2ccccc2)cc1	-11.2%	-9.25%	0.3%	-61.6%	-10.4%	-26.2%
C=C(Cl)C(=C)CCC(Cl)C(C)(C)Cl (stereo not given)	12.6%	9.4%	-13.7%	2.5%	-16.8%	-8.4%
O=C1Nc2ccccc2C12CCNC2Cc1ccccc1 (stereo not given)	-17.2%	-12.2%	-11.8%	19.8%	-8.55%	-21.4%
NC(=O)/C=C/C(N)=O	13.6%	-9.45%	-16.7%	-13.5%	-5.05%	2.7%

Structure (SMILES)	growth inhibition [1]	growth inhibition [2]	growth inhibition [3]	growth inhibition [4]	growth inhibition [5]	growth inhibition [6]
CNCCC(=O)C1CCC(OC)CC1 (stereo not given)	26.2%	-3%	2.1%	-49.5%	5.45%	-8.45%
CC1(C)C(O)c2ccccc2OC1N1CCN(C2Oc3ccccc3C(O)C2(C)C)CC1 (stereo not given)	-18.4%	-1.35%	23.8%	-4.65%	-10.8%	-8.6%
COc1ccn(C2OC(=O)C(C)(C)C2=O)c(=O)n1 (stereo not given)	-0.4%	-15.4%	0.55%	-1.2%	-9.4%	-12.6%
O=C(C(=O)c1cccs1)c1cccs1	3.1%	9.05%	34.4%	6.15%	-17.5%	22.5%
CCc1ccc(/C(C#N)=C/c2ccc(N(C)CCC#N)cc2)cc1	10.8%	2.8%	18.8%	5%	16.9%	-23.9%
CCCCCCCCCCCCCCCOc1ccc2ccccc2c1	-11.4%	8.2%	-5.8%	-27.7%	-7.05%	-35.1%
CN1C/C(=C\c2ccccc2)C2=NN(C(N)=S)[C@H](c3ccccc3)[C@@H]2C1	3.5%	-18.1%	-5.85%	10.9%	-19.8%	-16.9%
O=C(/C=C(\C(=O)c1ccccc1)c1ccccc1)c1ccc(-c2ccccc2)cc1	8.2%	-2.35%	-3.15%	-6.9%	-3.45%	-16.9%
Nc1ncnc2c1c1cncnc1n2C1OC(CO)C(O)C1O (stereo not given)	9.55%	-4.75%	-9.55%	16.1%	7.45%	17.1%
O=C(O)c1ccccc1Nc1ccccc1	5.75%	-22.1%	3.8%	-22.4%	-0.75%	-10%
Cc1cn(C(=O)NC23CC4CC(CC(C4)C2)C3)c(=O)[nH]c1=O	14.8%	1.6%	11.1%	9.65%	10.9%	82.2% (active)
O=C1NC2OC(CO)C(O)C(O1)C2O (stereo not given)	-9.7%	19.4%	-24.9%	-5%	-28.8%	-25%
O=C(O)CNC(=O)OCc1ccccc1	-35.9%	-16.4%	-35.5%	-45.8%	1.55%	-19.4%
O=C(NC(Cc1cnc[nH]1)C(=O)N1CCCC1)C1CCCC1 (stereo not given)	-22.4%	-20.4%	13.7%	6.2%	0.9%	-14.3%
COC(=O)C(=O)c1c(C(=O)OC)nc2[nH]n(-c3ccccc3)c(=O)c2c1Cc1ccccc1	-5.85%	1.05%	1.6%	-45.9%	-37.5%	8.25%
c1ccc(C2=NCC(c3ccccc3)(C3(c4ccccc4)SCCCS3)O2)cc1 (stereo not given)	30.8%	5.15%	12.7%	-13.8%	-3.35%	6.55%
OCC1CC(c2ccccc2)=NO1 (stereo not given)	-19.9%	-11.1%	-11.2%	-20.2%	-3.9%	-17.6%
Cc1c(O)ccc(N=O)c1O	20.4%	2.6%	18.9%	35.8%	-1.6%	8.15%
O=C1NC(CO)C(=O)NC1CO (stereo not given)	3.7%	-4.4%	-12.2%	-2.75%	0.25%	-4.8%
O=C(Nc1ccc(S(=O)(=O)NC2CCCCC2)cc1)Oc1ccc([N+](=O)[O-])cc1	32.5%	3.55%	18.4%	10.8%	8.4%	19.4%

Source: PubChem BioAssay (NCI)
